We go through 40 sequences from the OligoGym collection.
Also: reference of the scale not given here.

In one test the target is CLN5. The test can be described thus: pooled miR-30 sensor sort-seq; sequence = guide strand. Conditions: shRNA.
In the case of TGTTCTTGAACTCTGCTCCAAA, the sensor-assay potency score (higher = more potent) is -0.828.
For the sequence TTATAAAACAAATAGAACTGTT, the sensor-assay potency score (higher = more potent) is -0.281.
As for TTTGGTTGAACATGTTTCCTGA, the sensor-assay potency score (higher = more potent) amounted to 0.362.
Same read-out and setting: next, TTTCTATGTTCTTGAACTCTGC: -0.7; TAGTTGGTTTCTATGTTCTTGA: -0.69; TCTATGTTCTTGAACTCTGCTC: 0.0222.
The same measure, in the same setting: the value for TACATAACTGATATGAACCATA was -0.617; that for TATAAAACAAATAGAACTGTTT was -0.137.
For TTAACTTTATGCACCAAGGAAG, the sensor-assay potency score (higher = more potent) was -0.963.
The same measure, in the same setting: next, TTGCCAGTTAATGTACTTCTGA: -0.714; TTTCCTTCCAGTGAACATCATC: -0.843.
Same read-out and setting: next, TAATATGCAGCAATTCTGCTGA: 0.18.
Still for that read-out and setting: next, TTTAACTTTATGCACCAAGGAA: -0.689.

The next test deals with CLRN3. The description is as above. As to conditions: shRNA.
On to TCTAACAGCAATCGTACTGGTG, for which the sensor-assay potency score (higher = more potent) was -0.061.
TTGTCCAGAGAAGCTAACCAGT: the sensor-assay potency score (higher = more potent) is -1.23.
In the case of TTCAGTATCTCTAAAACTGCAA, the sensor-assay potency score (higher = more potent) is -0.132.
On the same count and under the same terms, next, TAAGTGATGAAAATGCTCCCAT: 0.574; ATTTGGAACAACTCTTCGGAGA: -1.11; TCTCTAACAGCAATCGTACTGG: -0.178.
The sequence TAAAGCATTTGGAACAACTCTT displayed a sensor-assay potency score (higher = more potent) of 0.169.
Turning to TAAAACTGCAAACTTTTTCTTT, the sensor-assay potency score (higher = more potent) is -0.472.
The same measure, in the same setting: the value for TTGAAGCAGAGTCTCTAACAGC was -0.854; that for TATATTTAGAAGAATGACGAGC was -0.483; that for TTACCATGCTGAATTGTCCAGA was -0.037.
The same measure, in the same setting: the value for TTTGAATACCACACAGACCAGC was -1.01.

The target of the next test is CMAS. Described as above. Conditions: shRNA.
With TAGTGAGGTAGAGCTGTCTTTT, the sensor-assay potency score (higher = more potent) is -0.742.
Turning to TACAACTGCTAGCTTGTCTGAT, the sensor-assay potency score (higher = more potent) was -0.274.
The same measure, in the same setting: the value for TCATCTACAACTGCTAGCTTGT was -0.405; that for TTCTTTAATAAACTTATCCCAA was -0.589.
As to TAGAGCTGTCTTTTGAAACTTC, the sensor-assay potency score (higher = more potent) was 0.56.
The same measure, in the same setting: next, TTTAGCTGGATTTAAATTCAGA: -0.846; TTTCACTCCATCGAAACTGATG: -0.871.
Same read-out and setting: next, TTTGAAACTTCAGAACTTCTTC: 0.8; TACATTTGCAAATGTATCCAAC: -0.636.
Regarding TATATATATATCACAAACCAAA, the sensor-assay potency score (higher = more potent) is -1.7.
As to TTCATCTACAACTGCTAGCTTG, the sensor-assay potency score (higher = more potent) was -0.562.
The same measure, in the same setting: next, TTCGATGAACTTGTGCACCAAA: -0.973.

Another test deals with CMIP. The description is as above. Conditions: shRNA.
Take TCTTTCAAGACAACTTCCCAGC: the sensor-assay potency score (higher = more potent) was -0.735.
Still for that read-out and setting: next, TCGATGACCACCATGGACCGGG: -0.357.
TTCGAGGTGAGGATCTTGCTGA: the sensor-assay potency score (higher = more potent) turned out to be 0.014.
